In all, about 35,000 sequences were measured (“fluorescence intensity (a.u.)”: median about 10,000, highest 2% from about 52,000 on). The list comes from a sample in which the highest values are over-represented; it also holds similar and randomly drawn sequences.
What follows are sequences tested against T1, OsWOX13 (Oryza sativa, UniProt Q5QMM3 1-267) (assay: protein-binding microarray (RPBM); PBS, 2% BSA, 51.3 ng/ul salmon testes DNA, 50 uM zinc acetate, 200 nM TF, 25 C, 1 h; high values mean tight binding). Settings: protein: recombinant; tags: N-terminal polyhistidine and DsRed monomer fusion (pET32a); label: CyDye5-dUTP incorporated in the synthesized complementary strand; 3' TTTTT single-stranded linker to array surface; dsDNA, one strand shown.
T1 sequence: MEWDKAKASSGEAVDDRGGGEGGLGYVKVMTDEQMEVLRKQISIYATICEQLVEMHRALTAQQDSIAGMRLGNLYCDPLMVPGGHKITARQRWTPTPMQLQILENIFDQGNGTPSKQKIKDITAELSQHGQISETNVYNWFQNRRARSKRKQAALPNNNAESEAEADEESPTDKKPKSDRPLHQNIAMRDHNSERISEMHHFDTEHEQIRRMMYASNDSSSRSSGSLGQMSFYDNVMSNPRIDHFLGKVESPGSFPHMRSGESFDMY
In short: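 Per-feature fluorescence intensity (arbitrary units), read on an Axon 4000B scanner, is the binding signal. Transcription factors carrying an N-terminal polyhistidine tag and DsRed fusion were expressed in E. coli BL21-CodonPlus and purified on Ni–NTA. A custom Agilent array, made double-stranded by primer extension with Cy5-dUTP and blocked with 2% BSA, was incubated with 200 nM protein in PBS, 2% BSA, salmon testes DNA and 50 µM zinc acetate at 25 °C for 1 h and then washed.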
“GATGATAAATTAAGTCACAATAAATAAATAATAATAATATCGGAGTCACCTAGTGCAG” was tested, and the binding signal was 5820 fluorescence intensity (a.u.). For “GATTCAATGATGGATTTAATAAAACTAATTTGGTATTGCTCGGAGTCACCTAGTGCAG”, the binding signal was 18700 fluorescence intensity (a.u.). For “GTTTTAGCTAATATTTAATTAATCATGTGCTAATGAGCTACGGAGTCACCTAGTGCAG”, the binding signal was 8590 fluorescence intensity (a.u.). With “TGATTAATTAGCGAGAGTAATTAATTAATTATAGCCTGCGCGGAGTCACCTAGTGCAG” the binding signal was 61600 fluorescence intensity (a.u.). For “TTCCGGTTCCTGATTGCTTGCTCCACCGATTGACCGATCGCGGAGTCACCTAGTGCAG”, the binding signal was 18100 fluorescence intensity (a.u.). For “GGAAAGACAGATTGAAGAAGCTGGGGTTCAAACCCAGGATCGGAGTCACCTAGTGCAG”, the binding signal was 10300 fluorescence intensity (a.u.). In the case of “TAATTTTCTGAGTGATCAAATAATTGACCATAATTTTCCACGGAGTCACCTAGTGCAG”, the binding signal is reported as 8420 fluorescence intensity (a.u.). “AGTTACTAATTGATTCAGATGCATGGCAGTATAATTGTCTCGGAGTCACCTAGTGCAG” was tested, and the binding signal was 44900 fluorescence intensity (a.u.). For “CATTAAGAGTGATTGAATCTTGTTCTAAACATTAACTTTTCGGAGTCACCTAGTGCAG”, the binding signal was 26300 fluorescence intensity (a.u.). With “ATATTGATGTTAATGAATCTAAATAGATATATATGTCTAGCGGAGTCACCTAGTGCAG” the binding signal was 5520 fluorescence intensity (a.u.). For “CATTAATTAAACTAACCCATCCATTGATTGATTATCAGTGCGGAGTCACCTAGTGCAG”, the binding signal was 63500 fluorescence intensity (a.u.). With “GTCTCTTTGAAATTGAAATTGGGCCTCATTTAGTCTGTTACGGAGTCACCTAGTGCAG” the binding signal was 3500 fluorescence intensity (a.u.). For “GAGAGACGGTTTAATCAAGGAGCAGTTGATGGGAGAGGCGCGGAGTCACCTAGTGCAG”, the binding signal was 4550 fluorescence intensity (a.u.). For “GGTGATTAGACCGGTGATCTATACCGGTCAGACCGATAGCCGGAGTCACCTAGTGCAG”, the binding signal was 47800 fluorescence intensity (a.u.). In the case of “TGTTTAAGTTTGTCCTAATTACCTGTCACATTTTCCGTGCCGGAGTCACCTAGTGCAG”, the binding signal is reported as 8460 fluorescence intensity (a.u.). For “TAACAAACTATTCCTAATTAATAGATAAACTGCCATGCCGCGGAGTCACCTAGTGCAG”, the binding signal was 8390 fluorescence intensity (a.u.). With “TGCATTAATTATTGGAGAGTGCGGTCTCCTCTCCTCCCTCCGGAGTCACCTAGTGCAG” the binding signal was 23200 fluorescence intensity (a.u.). “CTAATTGAATAATCAAAATTTTAATCTTTGGTCGATAATGCGGAGTCACCTAGTGCAG” was tested, and the binding signal was 63700 fluorescence intensity (a.u.). In the case of “GCCAACCTTATAGCTAATTATTATATATATTGACTTTAAGCGGAGTCACCTAGTGCAG”, the binding signal is reported as 4860 fluorescence intensity (a.u.). In the case of “CATATTGACAGCTTTGTAATTGCATTTGACAGGTTCAACCCGGAGTCACCTAGTGCAG”, the binding signal is reported as 60500 fluorescence intensity (a.u.). “GATGATGATGGATGCGATTGACTGATGAGACGTCTGCTAACGGAGTCACCTAGTGCAG” was tested, and the binding signal was 50300 fluorescence intensity (a.u.). “TAGATAGATTTAGTTTTGATAATGGATAGAGATATTGCCCCGGAGTCACCTAGTGCAG” was tested, and the binding signal was 11600 fluorescence intensity (a.u.). “GGAACAGGTACCATAATTGTTAATAACCTAATACTGGGCCCGGAGTCACCTAGTGCAG” was tested, and the binding signal was 5270 fluorescence intensity (a.u.). In the case of “CTGTATATTGATTGATTGGTTATTCGCAAGAAACATGACTCGGAGTCACCTAGTGCAG”, the binding signal is reported as 65100 fluorescence intensity (a.u.). With “ATAATTATTTAAATTATATGCATACACCTAGGTGCCATGGCGGAGTCACCTAGTGCAG” the binding signal was 38800 fluorescence intensity (a.u.). For “AGCCTAATTAATCCGTCATCAGCAAATGTTTATTGTAGCACGGAGTCACCTAGTGCAG”, the binding signal was 29700 fluorescence intensity (a.u.). For “TTAGTTTAATTAAATGTAACATTGAGTATATTTTGATAATCGGAGTCACCTAGTGCAG”, the binding signal was 16700 fluorescence intensity (a.u.). In the case of “ATGTCATTTTAAAGTTTAATTAATTAGATAATTACCTTCTCGGAGTCACCTAGTGCAG”, the binding signal is reported as 17500 fluorescence intensity (a.u.). “GGCGACAAGACAGATAGACAGAAGCCATTCATATCGAACCCGGAGTCACCTAGTGCAG” was tested, and the binding signal was 5190 fluorescence intensity (a.u.). In the case of “TTTTAAATTTCATTATATAATGATTAATTTGGGAATGAGGCGGAGTCACCTAGTGCAG”, the binding signal is reported as 30800 fluorescence intensity (a.u.). With “CTTGATTTATTGATTGATTAATAAAACATTTTATTTCCAACGGAGTCACCTAGTGCAG” the binding signal was 56900 fluorescence intensity (a.u.). “AACACAGGCTGATGAATGATGATTGAATGAACAGAGACAACGGAGTCACCTAGTGCAG” was tested, and the binding signal was 22900 fluorescence intensity (a.u.). “ATTAATTAACAATAATAAGTGATTAATAATTAATTAATCGCGGAGTCACCTAGTGCAG” was tested, and the binding signal was 44200 fluorescence intensity (a.u.). “GTACCAATTTAATTTATGTATCAATAAGAACATATCATGTCGGAGTCACCTAGTGCAG” was tested, and the binding signal was 22800 fluorescence intensity (a.u.). “ATCCAATCATTTCAAAACGTATTCCTCAGCACATTAAACGCGGAGTCACCTAGTGCAG” was tested, and the binding signal was 19400 fluorescence intensity (a.u.). For “AGTATAATTAGCATACTATGATATCGATATACACGTTATGCGGAGTCACCTAGTGCAG”, the binding signal was 31400 fluorescence intensity (a.u.). With “GTTGCAGATTGAGAGCCAAAGACATTATCTTGATTCTATCCGGAGTCACCTAGTGCAG” the binding signal was 13100 fluorescence intensity (a.u.). With “CCTAATTAAGTGGATTTTAGTTTTATATATTATTTAACTTCGGAGTCACCTAGTGCAG” the binding signal was 25700 fluorescence intensity (a.u.). For “TAGATTGATTGTTACTCCGTACATAACCTTGTCTTCTTCGCGGAGTCACCTAGTGCAG”, the binding signal was 55400 fluorescence intensity (a.u.). For “CTTATGATTTTATTTAACCTGGTTTTGAAAGACAGGGGTTCGGAGTCACCTAGTGCAG”, the binding signal was 18100 fluorescence intensity (a.u.). “TCACCTTGATTTCAATCATTGGACAAGTGTCCTAGAAAGTCGGAGTCACCTAGTGCAG” was tested, and the binding signal was 55300 fluorescence intensity (a.u.). In the case of “TATTGATATGATTTAAATTGTCCTTGGTCTTGGTGTATAACGGAGTCACCTAGTGCAG”, the binding signal is reported as 40700 fluorescence intensity (a.u.). For “CCCACAATTAATTGGGCCTAATGGATCGGTGCCCTTGTGGCGGAGTCACCTAGTGCAG”, the binding signal was 53600 fluorescence intensity (a.u.). “CTCTCGATTGATTACCTAGTACTACTGCAATTCACATTGTCGGAGTCACCTAGTGCAG” was tested, and the binding signal was 52200 fluorescence intensity (a.u.).

Reference: publication PMC7819943, “Rice protein-binding microarrays: a tool to detect cis-acting elements near promoter regions in rice”
